In PubChem BioAssay AID1063 (University of Pittsburgh Molecular Library Screening Center, 2008) one finds inhibition data, which are given here for 93 compounds.

Among all 200,000 compounds or so, about 18,000 (9%) were called active. Rule as the data show it: active = inhibition above about 50%; inactive = the rest. The sample as a whole holds a higher share of actives than the screen did.

One may read the inhibition as the drop in the measured response relative to a control, in per cent.

This assay in a line: Leishmania major promastigote growth inhibition, primary screen (AID 1063).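 Also: promastigotes grown with compound for 44 hours at 28 °C.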 Particulars: Leishmania major promastigotes, resazurin fluorescence viability; at 10 µM; stronger effect = higher value. For orientation: Alamar Blue is a resazurin reagent that responds to reducing activity.
As for `N#Cc1nc(COc2ccc(-c3ccccc3)cc2)oc1NCc1cccnc1`, the inhibition was 7.49% (inactive). On to `CCOc1ccc(S(=O)(=O)n2ccnc2)c2ccccc12`, for which the inhibition is -5.02% (inactive). Take `O=C(NN1C(=O)C2C3C=CC(O3)C2C1=O)c1ccccc1` (stereo not drawn): the inhibition was -9.99% (inactive). With `O=C(Nc1ccc([N+](=O)[O-])cc1)C1CC12CCC2` (stereo not drawn) the figure was 2.36% (inactive).

For the compound `Cc1cc(C#N)c(SCC(N)=O)nc1-c1ccc(F)cc1`, the inhibition was 2.96% (inactive). The figure for `Cc1ccccc1C(=O)Nc1ccc(N2CCCCCC2)cc1` is 89.4% (active); for `CCN(C(=O)CSc1nc2ccccc2n1CC)C1CCS(=O)(=O)C1` (stereo not drawn) it is -3.23% (inactive). Consider `CC1(C)NC(=O)N(CCOc2cccc(Oc3ccccc3)c2)C1=O`, for which the inhibition is -11.3% (inactive).

Consider `N#C/C(=C\c1ccc(N2CCOCC2)o1)C(=O)N1CCOCC1`, for which the inhibition is 39.9% (inactive). As for `Cn1ncc2c(Nc3cccc4ccccc34)ncnc21`, the inhibition was -6.4% (inactive). With `O=C(NCCCN1CCCCCC1)c1ccc(N2CCCC2=O)cc1` the figure was 0.31% (inactive); with `O=C(Cn1cc(-c2nnnn2-c2ccc(Cl)cc2)c(=O)c2ccccc21)c1ccccc1`, -4.69% (inactive); with `CC1CCCN(Cc2nc3c(c(=O)n(C)c(=O)n3C)n2CC(=O)c2ccccc2)C1` (stereo not drawn), 22.4% (inactive). The figure for `CCCOc1ccc(C(=O)NCCc2ccccc2)cc1` is 7.66% (inactive); for `C=CCC(CC=C)(C(N)=O)c1ccccc1` it is 2.87% (inactive). With `CCOC(=O)C1(Cc2ccccc2C(F)(F)F)CCN(C(=O)c2cc(C)n(C)n2)CC1` the figure was 5.02% (inactive).

As for `Cc1ccc(-n2[nH]c(C)c(/C=N/NC(=O)c3cccc([N+](=O)[O-])c3)c2=O)cc1C`, the inhibition was 96.9% (active). The figure for `CC1CN(/C=C/C(=O)C(F)(F)F)CC(C)O1` (stereo not drawn) is -1.49% (inactive).

In the case of `CC1=CC2=NC(=O)CC(C)(C(=O)N(CC(=O)NC(C)(C)C)Cc3ccccc3)N2C=C1` (stereo not drawn), the inhibition was -6.31% (inactive). The figure for `O=C(O)CCCCOn1ccnc1` is -5.36% (inactive).

For the compound `Cc1ccc(N(C(=O)c2sc(C)nc2C)C(C(=O)NC(C)(C)C)c2ccncc2)cc1` (stereo not drawn), the inhibition is -0.8% (inactive).

As for `O=C(CN1CCCCCC1)N1c2ccccc2Sc2ccc(C(F)(F)F)cc21`, the inhibition was 46% (inactive).

With `COc1ccccc1N1CCN(CCCCOc2ccc(F)cc2)CC1`, the inhibition is -5.52% (inactive). With `COc1ccc(NS(=O)(=O)c2cc(NC(=O)C3CCCCC3)ccc2N2CCOCC2)cc1` the figure was 16.6% (inactive). The figure for `COc1ccc2ccccc2c1CNCc1ccccn1` is 52.1% (active). With `COc1ccc(Br)cc1/C=N/NC(=O)c1cccc(S(=O)(=O)N2CCOCC2)c1` the figure was 14.1% (inactive); with `Nc1c(C(=O)O)cnn1-c1ccccc1`, -2.24% (inactive); with `COCc1ccc(C(=O)N2CCc3c([nH]c4ccccc34)C2c2ccccn2)s1` (stereo not drawn), 13.5% (inactive). Regarding `CC1(C)C(=O)Nc2ccccc2N1C(=O)COC(=O)Cn1cnc2ccccc2c1=O`, the inhibition is -3.68% (inactive). The figure for `CCOC(=O)CCCN1CC(O)=C(c2nc3ccccc3s2)C1=N` is 17% (inactive); for `O=C(CCN1CCN(C/C=C/c2ccccc2)CC1)Nc1cccc(F)c1` it is 90.8% (active); for `O=C(CSc1nnc(-c2ccc([N+](=O)[O-])cc2)o1)Nc1ccccn1` it is 6.18% (inactive). `N/C(=N\OC(=O)Cc1ccccc1[N+](=O)[O-])c1ccc(Br)cc1`: the inhibition is 10.7% (inactive). Consider `O=C(CSc1nc2[nH]ncc2c(=O)n1-c1ccccc1)N1CCCc2ccccc21`, for which the inhibition was 15.2% (inactive). As for `CSCCC(=O)N1CCCC(CNC(=O)c2ccccc2Cl)C1` (stereo not drawn), the inhibition is -3.88% (inactive). The figure for `Cc1cc(=O)[nH]c(N/N=C/c2c(C)nn(-c3ccccc3Cl)c2Cl)n1` is -2.53% (inactive). The figure for `Cn1cnnc1Sc1ccc(CN2CCN(C3CCCC3)C(CCO)C2)o1` (stereo not drawn) is -0.44% (inactive); for `Cc1cc(C)c(S(=O)(=O)NCCCN2CCOCC2)cc1Br` it is 94.6% (active); for `CNC(=O)COC(=O)c1cc(-c2ccc(OC)cc2)nc2ccccc12` it is 6.03% (inactive). The figure for `COc1ccc(CN2CN(C3CCCC3)CSC2=S)cc1` is 5.66% (inactive); for `CC(C)(C)c1csc(NC2=NS(=O)(=O)c3ccccc32)n1` it is -6.96% (inactive); for `O=C(Nc1nc2ccc([N+](=O)[O-])cc2s1)c1ccc(S(=O)(=O)N2CCCc3ccccc32)cc1` it is 100% (active).

Consider `CS(=O)(=O)n1nc(-c2ccco2)nc1N`, for which the inhibition was -6.28% (inactive).

`COc1ccc(Cl)cc1NC(=O)C(C)N1CCc2ccccc21` (stereo not drawn): the inhibition is 16.9% (inactive). The figure for `O=C(Nn1cnc2ccccc2c1=O)c1ccccc1` is -0.77% (inactive). On to `S=C(NCc1ccco1)Nc1ccc2c(c1)OCCO2`, for which the inhibition is -4.58% (inactive). With `CS(=O)(=O)N(CC(=O)Nc1ccc(Cl)c(Cl)c1)C1CCCCC1` the figure was 15.8% (inactive); with `COc1ccc(N/N=C2/CCCCC2=O)cc1`, 67.6% (active); with `COc1ccc(CNC(=O)CN2CCC(n3nnc4cc(F)ccc43)CC2)cc1`, 2.66% (inactive). With `OCCC1CN(Cc2cccc(OC3CCCC3)c2)CCN1Cc1ccsc1` (stereo not drawn) the figure was 80.5% (active); with `COc1ccccc1C(c1nnnn1C(C)(C)C)N1CCN(Cc2ccccc2)CC1` (stereo not drawn), 17.2% (inactive); with `COC(=O)C(C(=O)Nc1cccc(Cl)c1C)C1CCCC1` (stereo not drawn), -0.21% (inactive).

For `Cc1nc(N2CCOCC2)sc1C(=O)NN`, the inhibition is 7.46% (inactive). The figure for `CN(C)Cc1ccccc1C1(O)c2ccccc2CSc2ccccc21` (stereo not drawn) is 77.4% (active); for `Cc1ccc(S(=O)(=O)/N=C(\N)c2ccc(F)cc2)cc1` it is -1.71% (inactive); for `NS(=O)(=O)c1ccc(NC(=S)NC(=O)c2cccnc2)cc1` it is -2.35% (inactive).

With `CN(Cc1ccc2nsnc2c1)Cc1nc(Cc2cccc(F)c2)no1`, the inhibition was -4.63% (inactive). The figure for `COc1ccccc1OCc1ccc(C(=O)N2CCN(C)CC2)o1` is -7.4% (inactive); for `COc1cc(OC)nc(N/N=C(\c2ccccc2)c2ccncc2)n1` it is -5.12% (inactive). As for `COc1ccccc1N1CCN(C(=O)c2ccc(S(=O)(=O)N3CCCCC3)cc2)CC1`, the inhibition was 59.5% (active). For `O=C(NCCc1ccccc1)/C(=C\c1ccc([N+](=O)[O-])cc1)NC(=O)c1ccccc1`, the inhibition was -2.32% (inactive). The figure for `Cc1c(NC(=S)NC(=O)CCc2ccccc2)c(=O)n(-c2ccccc2)n1C` is -2.93% (inactive); for `COc1cccc(-c2nnc(NC(=O)c3ccc(S(=O)(=O)N(CC(C)C)CC(C)C)cc3)o2)c1` it is 100% (active); for `O=C(NCCc1ccccc1)C1CCC(Cn2c(=O)c3ccccc3n(Cc3cccnc3)c2=O)CC1` (stereo not drawn) it is 73.5% (active). On to `CCC(CC)NC(=O)CSc1nnc(-c2c[nH]c3ccccc23)o1`, for which the inhibition is 6.71% (inactive). As to `Cc1cc([N+](=O)[O-])nn1CC(=O)Nc1ccc(Cc2ccncc2)cc1`, the inhibition was -0.44% (inactive). The figure for `CCOc1cc(NC(=O)c2ccccn2)c(OCC)cc1NC(=O)c1ccc(OC)cc1` is -3.96% (inactive). The figure for `CCOC(=O)Nc1ccc(NC(=O)OCC)cc1` is -2.26% (inactive). With `CCN(CC)C(=O)C(=O)Nc1cccc(Br)c1` the figure was -4.3% (inactive); with `Cc1ccc(CN2CCN(Cc3ccc4ncccc4c3)CC2CCO)cc1` (stereo not drawn), 73.7% (active). With `COc1cc(CNCCN(C)C)ccc1OCc1c(F)cccc1Cl`, the inhibition was 66.6% (active). The figure for `Cc1cc([N+](=O)[O-])ccc1NC(=O)c1ccc(NC(=O)C(C)C)cc1` is -5.33% (inactive); for `OCCC1CN(Cc2ccc3nsnc3c2)CCN1C1CCCCC1` (stereo not drawn) it is 13.5% (inactive). Turning to `COc1cccc(NC(=O)Cn2c3ccccc3c3nc4n(c(=O)c32)CCS4)c1`, the inhibition is 1.79% (inactive). In the case of `COc1cccc(-n2c(=O)c3c(C)c(C(=O)N(C)C)sc3n(CC(=O)NCCc3ccc(OC)c(OC)c3)c2=O)c1`, the inhibition was 2.17% (inactive). The figure for `CNC(=S)N/N=C/c1cn(Cc2ccc(C)cc2)c2ccccc12` is 62.8% (active). With `Cn1c(-c2sccc2OCc2cccc(C(F)(F)F)c2)n[nH]c1=S` the figure was 14.1% (inactive); with `CCC(C(=O)OCCN(CC)CC)c1ccccc1` (stereo not drawn), -7.09% (inactive). With `O=C(c1ccc(Cl)cc1)c1ccc(OCC(O)CN2CCCCC2)cc1` (stereo not drawn) the figure was 99.2% (active). As to `Cc1ccc2c(c1)C(O)(CC(=O)c1cccc(-n3cccc3)c1)C(=O)N2` (stereo not drawn), the inhibition was 0.06% (inactive). As for `O=C(NC1CCCCCC1)c1cccnc1Sc1ccc(Cl)cc1`, the inhibition is -4.38% (inactive). As for `Cc1ccc(S(=O)(=O)N(C)CC(=O)OCC(=O)N2CC(=O)Nc3ccccc32)cc1`, the inhibition was 0.63% (inactive). With `CCc1ccc2c(c1)C1(NN=C(c3ccccc3)S1)C(=O)N2` (stereo not drawn) the figure was 99.1% (active); with `Cc1ccc(Cl)cc1NC(=O)C1CCN(S(C)(=O)=O)CC1`, 2.22% (inactive). With `CCOC(=O)c1cccc(NC(=O)CCOc2ccccc2)c1` the figure was 9.18% (inactive); with `CCOC(=O)c1c(CN(C)C)n(-c2ccccc2)c2cc(Br)c(O)cc12`, 15.6% (inactive); with `Cc1ccc(NC(=O)c2oc(=O)c3ccccc3c2-c2ccccc2)c(C)c1`, 55.8% (active). With `CCc1ccc(Nc2nnc(SCC(=O)c3ccc4c(c3)NC(=O)CO4)s2)cc1` the figure was -5.5% (inactive); with `CCOc1ccc2nc(C(=O)N3CCCC(C)C3)sc2c1` (stereo not drawn), 41.6% (inactive). On to `COC(=O)CSc1ncnc2c1cnn2-c1ccc(C)cc1C`, for which the inhibition was 2.35% (inactive). The figure for `NC(=O)COc1ccc(NC(=O)c2ccccc2-c2ccccc2)cc1` is 10.2% (inactive); for `CCOC(=O)C1(Cc2ccc(Cl)cc2)CCN(C(=O)C2=NNC(=O)CC2)CC1` it is 0.36% (inactive); for `O=C(NCCCN1CCOCC1)c1cc2c(s1)CCC2` it is 79% (active).
